Assay results from PubChem BioAssay (NCI).
This is part of a sample that, as a whole, favours compounds with a hit. Of some 83,000 tested, about 20% had one in any assay.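 How to read the values: 0–100, growth inhibition (40 = 60% inhibited); 0, no net growth; -100 to 0, cell death (-40 = 40% of starting cells died; -100 = all dead).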 A number with no mark means an inactive call. Active and inactive are the calls of the source. The calls were made as follows: active = growth percent below 10; inactive = the rest.

Key:
Experiment in all cases: NCI-60 one-dose screen, 48 h (100 = growth as untreated, 0 = no growth, -100 = all killed)
Details in all cases: 10 µM unless noted
NCI-H23 lung = test system: NCI-H23 lung
NCI-H226 lung = test system: NCI-H226 lung
NCI-H322M lung = test system: NCI-H322M lung
HOP-62 NSCLC = test system: HOP-62 NSCLC
NCI-H460 lung = test system: NCI-H460 lung
HOP-92 NSCLC = test system: HOP-92 NSCLC
NCI-H522 lung = test system: NCI-H522 lung
A549/ATCC NSCLC = test system: A549/ATCC NSCLC
786-0 renal = test system: 786-0 renal
COLO 205 colon = test system: COLO 205 colon

Compound | growth (NCI-H23 lung) | growth (NCI-H226 lung) | growth (NCI-H322M lung) | growth (HOP-62 NSCLC) | growth (NCI-H460 lung) | growth (HOP-92 NSCLC) | growth (NCI-H522 lung) | growth (A549/ATCC NSCLC) | growth (786-0 renal) | growth (COLO 205 colon)
CC(=O)Nc1cccc(Nc2nccc(N[C@@H](C)c3ccccc3)n2)c1 | 18.2% | 34.7% | 40.6% | 8.72% (active) | 5.42% (active) | 45% | -43.4% (active) | 16.4% | 26.6% | -3.46% (active)
CC1=C(C(=O)c2ccccc2)C(c2ccc(-n3cncn3)cc2)n2c(nc3ccccc32)N1 (stereo not given) | 87.9% | 87.4% | 79.5% | 71.5% | 80.5% | 76.1% | 83.2% | 77.1% | 96.8% | 95.4%
CC(=O)OC[C@@]1(C)C2CC[C@]3(C)C(CC=C4C5CC(C)(C)CC[C@]5(C(=O)Nc5ccc(Br)cc5)CC[C@]43C)[C@@]2(C)C[C@@H](OC(C)=O)[C@@H]1OC(C)=O (stereo not given in full) | 45.6% | 45.2% | 67.9% | 38.5% | 17% | 54.7% | 45.6% | 38.9% | 51.2% | 43.8%
CN1CCc2c(sc3ncnc(N/N=C/c4ccc(Cl)cc4Cl)c23)C1 | 12.2% | -59.8% (active) | 29.2% | 27.1% | 10.1% | -47.2% (active) | -34.3% (active) | 31.4% | -93.9% (active) | -48% (active)
C=Cn1cc(C(=O)O)c(=O)c2cc(F)c(N3CCN(c4nccc(-c5nccs5)n4)CC3)cc21 | -60.5% (active) | -20.5% (active) | -14.5% (active) | -34.4% (active) | 9.63% (active) | -32.7% (active) | -76.6% (active) | -34.3% (active) | -22.3% (active) | -61.5% (active)
O=C1/C(=C/C2=Cc3ccccc3OC2)SC(=S)N1c1ccccc1F | 103% | 101% | 105% | 101% | 121% | 61.6% | 92.6% | 96.7% | 87.4% | 116%
COc1ccccc1C(=O)NN1C(=O)/C(=C/C2=Cc3ccccc3OC2)SC1=S | 106% | 98.9% | 99.4% | 106% | 120% | 86.6% | 97.9% | 103% | 104% | 119%
CCCCCCCCc1ccc(C(=O)Nc2ccc(C)cc2C(=O)O)cc1C | 99.6% | 89.4% | 99.3% | 96.2% | 92.7% | 99% | -0.59% (active) | 85.8% | 104% | 114%
O=c1[nH]c2ccccc2cc1CSc1nccc(-c2ccc3ccccc3c2)n1 | 77.8% | 70.4% | 96% | 71.5% | 77% | 68.5% | 49.6% | 56.8% | 78.3% | 83.3%
CC1=C(C(=O)OCc2ccccc2)C(c2ccc(-n3cncn3)cc2)n2c(nc3ccccc32)N1 (stereo not given) | 86% | 77.6% | 83.5% | 64.6% | 28.1% | 73.9% | 19.3% | 60.1% | 69.2% | 37.9%
Nc1cccc(SCc2cc3ccccc3[nH]c2=O)c1 | 73.5% | 69.8% | 73.3% | 42.7% | 20% | 74.6% | 43.6% | 33.2% | 47.3% | 29%
COc1ccc(NC(=O)[C@H](CO)NC(=O)OC(C)(C)C)cc1C(=O)Nc1cccc(C2CC(=O)c3c(cc(OC)c(OC)c3OC)O2)c1 (stereo not given in full) | 50.7% | 48.1% | 81.1% | 83% | 55.3% | 81.9% | 31.4% | 68.8% | 68.3% | 77.2%
CN(C)c1ccnc(CNCCSC2(c3ccc(C(F)(F)F)cc3)c3ccccc3CCc3ccccc32)c1 | -31.8% (active) | -31.6% (active) | 8.82% (active) | -57.8% (active) | -80.5% (active) | -17.7% (active) | -82.6% (active) | -27.6% (active) | -6.83% (active) | -83.7% (active)
CCCCCCCCc1ccc(C(=O)Nc2cccc(P(=O)(O)O)c2)cc1 | 96.7% | 97.4% | 103% | 111% | 107% | 114% | 112% | 99.9% | 104% | 113%
O=C(Cn1c(/C=C/c2cccc([N+](=O)[O-])c2)nc2ccccc2c1=O)Nc1ccccc1 | 77.2% | 75.7% | 83.9% | 53.6% | 67.2% | 64.2% | 91.8% | 56.1% | 59.6% | 81.1%
COc1ccc(C(=O)/C=C/c2ccccc2Cl)cc1S(N)(=O)=O | 117% | 106% | 102% | 124% | 103% | 102% | 102% | 112% | 104% | 106%
CCCCSc1nc(NCCc2c[nH]c3ccccc23)c(C#N)c(-c2ccccc2)n1 | 15.8% | 44.6% | 83.8% | 39.7% | 14.5% | -1.67% (active) | 47.4% | 39.1% | 10.6% | 24.8%
C[C@H]1CN(C(=O)c2ccc3c(NNC(=O)c4ccncn4)nc4cc(F)c(F)cc4n23)CCN1 | 37.5% | 6.31% (active) | 32.2% | 18.7% | 6.66% (active) | 65.4% | 67.9% | 19.4% | -14.4% (active) | 9.98% (active)
CNC(=O)c1cccc(NC(=O)c2ccc3c(c2)nnn3/C(C#N)=C/c2ccccn2)c1 | -39.3% (active) | -97.4% (active) | 91.8% | 82.7% | 51.5% | -29.5% (active) | -90% (active) | 83.2% | -95.9% (active) | -86.6% (active)
S=C(Nc1ccccc1)Nc1ccc(OCc2nc3ccccc3[nH]2)cc1 | 37% | 79.9% | 63.6% | 43.6% | 31.3% | 74.8% | 2.87% (active) | 31% | 31.8% | 32.9%
O=C(/C=C/c1cccc(OCc2ccc(F)cc2)c1)c1nc2ccccc2[nH]1 | 73% | 42.2% | 114% | 71.1% | 76.8% | 27.5% | 63.5% | 49.5% | -46.1% (active) | 13.8%
N#Cc1c(NCc2ccccc2)n[nH]c1Nc1ccccc1 | 58.4% | 50.2% | 65.1% | 88.9% | 44.2% | 62.3% | 82.3% | 31.6% | 63.3% | -8.53% (active)
C=C1CC[C@@H]2[C@]3(C)COC(c4cn[nH]c4-c4ccc(C)cc4)O[C@@H]3CC[C@@]2(C)[C@@H]1C/C=C1/C(=O)OCC1O (stereo not given in full) | -8.25% (active) | -65.3% (active) | 79.9% | 27.4% | 67% | -9.12% (active) | -58.4% (active) | 41.5% | -64% (active) | 12.8%
Cc1ccc([C@H]2C(C(=O)c3ccc(Cl)cc3)C3(N[C@@H]2c2ccccc2)C(=O)Nc2ccc(Br)cc23)cc1 (stereo not given in full) | 61.4% | 66.7% | 69.1% | 69.9% | 55.6% | 21.9% | 46.5% | 38.4% | 45.8% | 49.3%
NC(=S)Nc1cccc(NC(N)=S)c1 | 98.5% | 98.1% | 88.3% | 119% | 110% | 105% | 97.2% | 93.9% | 108% | 137%
NS(=O)(=O)c1ccc(-n2cc(-c3cccc(NC(=O)c4ccc(Cl)c(C(F)(F)F)c4)c3)nn2)cc1 | -4.59% (active) | 10% | 33.4% | 3.02% (active) | 18.1% | -5.36% (active) | 45.8% | 4.33% (active) | 22.5% | 2.2% (active)
